Assay results as given in PubChem BioAssay (EPA / NIEHS).
Inconclusive results are not listed. The source made the active and inactive calls. How the source made its calls: active means hit-call score of the fitted dose curve at least 0.9, where 1 is the maximum; inconclusive means response in the unintended direction; inactive means score below 0.9.

Legend:
[1] = TOX21_p53_BLA_p5_viability: Viability Assessment in the Tox21 HCT-116 p53 Agonism Beta-lactamase Assay, Phase 5 (AID 2283600)
Procedure, shortened: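 After the 460/530 nm beta-lactamase measurement, the wells received an ATP-detection luciferase reagent; signal was read 30 min later at RT. Compound treatment lasted 16 h on cells pre-incubated 5 h post-seeding.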

[2] = biological target: Cellular tumor antigen p53 (Homo sapiens) (UniProt P04637); assay: TOX21_p53_BLA_p4_ratio: Tox21 HCT-116 p53 Agonism Beta-lactamase Assay, Ratio, Phase 4 (AID 2283601)
Procedure, shortened: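 Signal is the blue/green (460nm/530nm) ratio of cleaved versus uncleaved CCF4-AM substrate, read after 2 h substrate loading. Cells were HCT116 carrying the p53-responsive beta-lactamase reporter, dosed 16 h at 37C, 5% CO2; CellTiter-Glo measured in parallel.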

[3] = Tanguay_ZF_120hpf_MORT_legacy: (Legacy) Oregon State University Tanguay Lab 120 Hour Post-fertilization zebrafish Assay for Mortality (AID 2283633)
Procedure, shortened: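 Static waterborne exposure from 6 to 120 hpf at 28C of single dechorionated wild-type (5D) embryos per well, 0.64% DMSO final. Death recorded present/absent by brightfield at 24 and 120 hpf.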

[4] = Tanguay_ZF_120hpf_YSE_legacy: (Legacy) Oregon State University Tanguay Lab 120 Hour Post-fertilization zebrafish Assay for Yolk Sac Edema (AID 2283634);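 on AC50: actives raise the incidence of yolk sac edema above the DMSO baseline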
Procedure, shortened: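 Presence or absence of yolk sac edema was recorded at 120 hpf in surviving larvae. These were wild-type Tropical 5D embryos, chorion removed at 4 hpf, held in static exposure at 28C from 6 hpf with 0.64% DMSO vehicle.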

[5] = Tanguay_ZF_120hpf_AXIS_legacy: (Legacy) Oregon State University Tanguay Lab 120 Hour Post-fertilization zebrafish Assay for Body Axis Malformation (AID 2283635);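 on AC50: potency for an increased fraction of larvae scored with body axis malformation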
Procedure, shortened: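 Binary scoring of axis defects at 120 hpf under brightfield, fitted positive versus DMSO. Tropical 5D embryos, chorion removed by pronase at 4 hpf, were singly exposed in sealed, dark plates at 28C from 6 hpf; DMSO 0.64% final.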

[6] = Tanguay_ZF_120hpf_JAW_legacy: (Legacy) Oregon State University Tanguay Lab 120 Hour Post-fertilization zebrafish Assay for Jaw Malformation (AID 2283638);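 on AC50: active means more embryos with jaw malformation than DMSO controls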
Procedure, shortened: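 Binary jaw-malformation call at 120 hpf by brightfield microscopy. Embryos (Tropical 5D strain, chorion removed at 4 hpf) were dosed statically at 6 hpf, one per well, at 28C with 0.64% DMSO. Embryos that died were not scored.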

[7] = Tanguay_ZF_120hpf_OTIC_legacy: (Legacy) Oregon State University Tanguay Lab 120 Hour Post-fertilization zebrafish Assay for Otic Vesicle Malformation (AID 2283639)
Procedure, shortened: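 Tropical 5D wild-type zebrafish embryos statically exposed in 0.64% DMSO at 28C until 120 hpf; 5uM trimethyltin chloride as positive control. Otic vesicle malformation scored present/absent by brightfield; dead embryos not scored; gain fitted versus DMSO.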

[8] = TOX21_p53_BLA_p4_viability: Viability Assessment in the Tox21 HCT-116 p53 Agonism Beta-lactamase Assay, Phase 4 (AID 2283597);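 further: hits lower the luminescence signal meaning cytotoxicity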
Procedure, shortened: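 Following a 16 h exposure at 37C, the treated HCT116 wells were first read for the FRET ratio. They were then lysed with CellTiter-Glo, and ATP luminescence was recorded after 30 min at room temperature.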

[9] = Tanguay_ZF_120hpf_SNOU_legacy: (Legacy) Oregon State University Tanguay Lab 120 Hour Post-fertilization zebrafish Assay for Snout Malformation (AID 2283637)
Procedure, shortened: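 Snout malformation read as a yes/no call on brightfield images of 120 hpf larvae (Tropical 5D strain). Static exposure began at 6 hpf on dechorionated embryos in 0.64% DMSO, with gain of signal analysed versus DMSO controls.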

[10] = Tanguay_ZF_120hpf_EYE_legacy: (Legacy) Oregon State University Tanguay Lab 120 Hour Post-fertilization zebrafish Assay for Eye Malformation (AID 2283636)
Procedure, shortened: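 Read-out is binary presence or absence of eye malformation, scored by brightfield microscopy at 120 hpf. Single larvae were exposed from 6 hpf in embryo medium containing 0.64% DMSO, with DMSO as baseline.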

Measured: AC50

Chain of Cellular tumor antigen p53 (Homo sapiens) (P04637 whole entry, looked up): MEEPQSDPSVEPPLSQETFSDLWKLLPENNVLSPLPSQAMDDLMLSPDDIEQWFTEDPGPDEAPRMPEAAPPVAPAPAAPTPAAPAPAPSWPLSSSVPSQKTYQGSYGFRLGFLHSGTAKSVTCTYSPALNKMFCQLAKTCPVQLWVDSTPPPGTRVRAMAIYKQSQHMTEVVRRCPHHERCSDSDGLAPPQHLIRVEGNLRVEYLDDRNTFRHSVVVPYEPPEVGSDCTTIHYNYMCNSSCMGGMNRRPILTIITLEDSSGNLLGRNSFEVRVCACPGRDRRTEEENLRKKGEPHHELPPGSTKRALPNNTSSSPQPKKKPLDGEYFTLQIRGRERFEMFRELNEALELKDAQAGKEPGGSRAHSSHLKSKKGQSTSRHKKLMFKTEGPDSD

CCc1cccc(CC)c1N
not listed: [8] | [9] | [10]
inactive: all other assays above

Cc1cccc(O)c1C
inactive: [1] | [2]

OC(Cn1cncn1)(Cn1cncn1)c1ccc(F)cc1F
not listed: [10]
inactive: all other assays above

CCOC(N)=O
inactive: all assays above

NC(=O)NN=Cc1ccc([N+](=O)[O-])o1
not listed: [7] | [10]
inactive: all other assays above

CC1(C)C(=O)N(Cl)C(=O)N1Cl
not listed: [2] | [10]
inactive: all other assays above

CCCCCCCCCC
inactive: all assays above

CCCCN1C(=O)[C@@H]([C@H](O)C2CCCCC2)NC(=O)C12CCN(Cc1ccc(Oc3ccc(C(=O)O)cc3)cc1)CC2
active: [2] 57.9 µM
not listed: [1] | [10]
inactive: all other assays above

C=CN1CCCC1=O
inactive: all assays above

CCCCCCCCN(C)C
not listed: [2] | [4] | [10]
inactive: all other assays above

O=C1CN(N=Cc2ccc([N+](=O)[O-])o2)C(=O)N1
not listed: [4] | [5] | [6]
inactive: all other assays above

NNC(=O)c1ccncc1
inactive: all assays above

CCCCOC(=O)c1ccccc1
not listed: [8]
inactive: all other assays above

O=C(N[C@H](CO)[C@H](O)c1ccc([N+](=O)[O-])cc1)C(Cl)Cl
inactive: [8] | [1] | [2]

O=S1(=O)CCCO1
not listed: [4]
inactive: all other assays above

CCCCCCCC/C=C\CCCCCCCC(=O)OC[C@@H](O)[C@H]1OC[C@H](O)[C@H]1O
not listed: [4] | [8]
inactive: all other assays above

OC(CCl)CCl
not listed: [2]
inactive: all other assays above

OCc1c[nH]c2ccccc12
inactive: [8] | [1]
active: [2] 78.9 µM

C[C@]12C=CC(=O)C=C1CC[C@H]1[C@@H]3C[C@@H](O)[C@](O)(C(=O)CO)[C@@]3(C)C[C@H](O)[C@@]12F
not listed: [1]
inactive: all other assays above

c1ccc(C(O[C@@H]2CCCN(CCc3ccc4c(c3)OCO4)C2)c2ccccc2)cc1
active: [4] 24.7 µM | [5] 34.7 µM | [10] 36.5 µM | [9] 44.2 µM | [6] 44.8 µM | [7] 45.8 µM
inactive: [8] | [2] | [3]

c1ccc2ncccc2c1
inactive: all assays above

CCCc1ccccc1
not listed: [2] | [8]
inactive: all other assays above

S=P(N1CC1)(N1CC1)N1CC1
inactive: [8] | [1] | [2]

c1ccc2cc3ccccc3cc2c1
inactive: all assays above

CC(=O)c1ccccc1
inactive: all assays above
